The whole screen tested about 360,000 compounds, of which about 9,100 (2.5%) were called active. Inconclusive results (about 4%) are left out. Many of the other results were omitted from the sample, so actives are more common in it than they were. A number with no mark means an inactive call. Cut-off read from the data, not from the text of the source: active = max response below about -50%; inconclusive = no clear call, values can overlap the other calls; inactive = above that.
These compounds were tested against D(3) dopamine receptor (Homo sapiens) (UniProt P35462) (assay: qHTS of D3 Dopamine Receptor Antagonist: qHTS). Details: D3R cells, DiscoveRx beta-arrestin luminescence, antagonist mode; hits give low values.
Text: D3 DARs represent a very important target for the treatment of several neuropsychiatric disorders. Indeed, one of the most promising therapeutic applications for the D3 DAR is in the area of addiction and related disorders. […] These findings have been observed with a number of addictive substances including cocaine, amphetamine, nicotine, and alcohol. […] Antagonism of the D3 DAR may also be therapeutic in the treatment of schizophrenia or psychosis. […] Since the D3 DAR is expressed in areas of the CNS associated with the control of mood and emotion, it has been hypothesized that selective antagonism of the D3 DAR may be effective in treating psychosis without inducing the motor side effects typically seen with D2 DAR antagonists.
This part of the project aims to discover novel antagonist.
NIH Chemical Genomics Center [NCGC]
NIH Molecular Libraries Probe Centers Network [MLPCN]
Assay Submitter (PI): David Sibley, NINDS
Freshly passaged cells are plated in 1536 well white, solid bottom plates at a density of 1500 cells/well in 3microl of complete media. After an overnight incubation at 37 degrees C in 5% CO2, cells are loaded with 23nl of test compound from the compound library (as well as dopamine controls) using a 1536 pintool and incubated at 37 degrees C for 90 minutes. Two microliters of DiscoveRx reagent is then added to all cells, and they are incubated for an additional 30 - 60 minutes at room temperature. Following incubation, luminescence is measured on a ViewLux CCD-based luminometer reader using a 20 sec exposure time.
% is set by controls: 0 for no effect and ±100 for the full control effect.

Sequence of D(3) dopamine receptor (Homo sapiens) (P35462 whole entry, looked up): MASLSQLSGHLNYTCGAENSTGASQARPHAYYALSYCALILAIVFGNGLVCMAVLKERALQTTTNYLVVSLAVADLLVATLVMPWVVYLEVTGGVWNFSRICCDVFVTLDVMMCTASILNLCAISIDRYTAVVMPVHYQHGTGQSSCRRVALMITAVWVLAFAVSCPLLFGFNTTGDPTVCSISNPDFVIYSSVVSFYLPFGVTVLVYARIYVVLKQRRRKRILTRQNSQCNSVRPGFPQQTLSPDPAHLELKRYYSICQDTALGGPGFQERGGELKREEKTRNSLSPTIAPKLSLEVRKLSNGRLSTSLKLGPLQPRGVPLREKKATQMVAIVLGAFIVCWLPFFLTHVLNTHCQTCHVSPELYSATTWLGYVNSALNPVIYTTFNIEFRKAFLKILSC

SMILES | max response, negative = inhibition
O=c1c2ccccc2ncn1CCCCOc1ccccc1F | -15.9%
COc1ccc2cc1Oc1ccc(cc1)C[C@H]1c3cc(c(OC)cc3CCN1C)Oc1c(O)c(OC)cc3c1[C@H](C2)N(C)CC3 | -18.7%
Cc1cccc(CN2CCN(Cc3cnn(-c4ccccc4F)c3)CC2CCO)n1 (configuration not stated) | -69% (active)
CC(=O)Nc1cccc(-c2cc(NC=O)c3ncc(-c4ccc(F)c(Cl)c4)n3c2)c1 | 58.6%
CCN1CC=C2C(C#N)=C(N)C(C#N)(C#N)[C@H](c3ccoc3)[C@H]2C1 | -11.8%
O=C(NCc1cccnc1)c1cc(C2CCCCN2C(=O)CCc2ccccc2)on1 (configuration not stated) | -10.2%
O=C(CSC1=Nc2ccccc2C2=NC(c3ccccc3)C(=O)N12)NCC1CCCO1 (configuration not stated) | -66.9% (active)
NC(=O)CSc1nnc(NC(=O)c2ccc(Br)o2)s1 | 4.15%
CCC(C)C(CO)NC(=O)/C=C/[C@H]1O[C@@H](n2cnc3c(NC(=O)c4ccccc4)ncnc32)[C@H](O)[C@@H]1O (some centres not stated) | 10.7%
Cc1ccc(Cn2cc(CN3CC(N4CCN(C)CC4)CS3(=O)=O)nn2)cc1 (configuration not stated) | -6.65%
Cc1nn(C)cc1C(=O)NNC(=S)Nc1ccc(Cl)cc1 | -63.2% (active)
COc1cccc(CC2(CO)CCCN(Cc3nc(-c4cccs4)oc3C)C2)c1 (configuration not stated) | -116% (active)
CCCCC(O)C1=C[N+](=O)CC=C1 (configuration not stated) | 7.65%
COc1ccc(C2CC(=O)NC(=O)C2)cc1 | -22.1%
CC(=O)Nc1cc(-c2cccc(CO)c2)cn2c(-c3cccc(C(F)(F)F)c3)cnc12 | -52.6% (active)
Cc1ccc(NC(=O)[C@H](Cc2ccccc2)NC(=O)CC[C@H]2O[C@@H](n3ccc(=O)[nH]c3=O)[C@H](O)[C@@H]2O)cc1C | -15.6%
Cc1ccc2c(c1)C1CN(C)CCC1N2C(=S)Nc1ccc(Cl)cc1Cl (configuration not stated) | -8.46%
COc1ccc(C)cc1N(C(=O)Cn1nnc(-c2ccc(C)o2)n1)C(C(=O)NC1CCCC1)c1ccncc1 (configuration not stated) | -57.8% (active)
CCOC(=O)C1=C(c2ccc(OC)cc2)C(=O)c2ccccc2C1=O | -64% (active)

SMILES | max response, negative = inhibition
Cc1cccc(OCC(O)CN2CCN(S(=O)(=O)c3ccc(C)cc3C)CC2)c1 (configuration not stated) | -9.79%
CCC1Nc2ncnc(N3CCN(c4ccccc4)CC3)c2N(Cc2ccc(Cl)cc2)C1=O (configuration not stated) | -73.8% (active)
N#Cc1cccc(NC(=O)c2cc(C3CCCCN3C(=O)CCc3ccccc3)on2)c1 (configuration not stated) | -8.91%
CC(NC(=O)c1cccc(S(=O)(=O)N2CCc3ccccc3C2)c1)c1ccco1 (configuration not stated) | 4.52%
COc1cccc(NC(=O)C2(C)CCN2C(=O)CCC2CCCC2)c1 (configuration not stated) | 1.34%
CCCCCn1nnnc1C1c2ccccc2C(=O)N1Cc1ccco1 (configuration not stated) | -21.5%
CCOc1ccc(S(=O)(=O)NCCC(=O)NCC2CCCO2)cc1 (configuration not stated) | 20.2%
COc1ccc(-c2cc(C(=O)NCCCN3CCOCC3)no2)cc1 | 1.86%
CCCCCC(=O)N1C[C@H](O)[C@@H](n2cc(COC(=O)c3ccccc3)nn2)C[C@@H]1c1ccc(C)cc1 | 8.87%
CC(C)(C)N1C(=O)c2c(C(=O)OCc3ccccc3)[nH]c(-c3ccccc3)c2C1=O | -3.03%
COc1ccc(-c2cc(NC(C)=O)c3ncc(-c4cc(OC)c(OC)c(OC)c4)n3c2)cn1 | 30.1%
CCc1nc2c(OCCc3cccc(OC)c3)cccn2c1N(C)C(=O)c1ccc(C)cc1 | -6.67%
CC1(C(=O)NS(=O)(=O)c2cccc(OC(F)F)c2)CCN1C(=O)COc1ccc(Cl)cc1 (configuration not stated) | 0%
O=C1CCC(C(=O)OCC(=O)Nc2ccc(OC(F)F)cc2)=NN1 | 12.8%
Cc1cc2nc(-c3ccc(Cl)cc3)c(Cc3cccc(F)c3)n2c(C)c1Br | 0%
CC(C)Nc1nc(N(c2ccccc2)c2ccccc2)nc(-n2ccnc2)n1 | 16.7%
CC(=O)OC[C@@H]1CN(Cc2ccccc2)C[C@H](n2cnc3c(NCc4ccco4)ncnc32)O1 | 14.6%
O=C(COc1cccc(-n2cnnn2)c1)NCCC1=CCCCC1 | -5.35%
COc1ccc(C(C)(O)c2nc(-c3cc(F)cc(F)c3)cs2)cc1 (configuration not stated) | 2.54%

SMILES | max response, negative = inhibition
CCC1CCCCN1C(=S)Nc1ccc(C(C)=O)cc1 (configuration not stated) | 4%
CCOC(=O)N1CCN(CCC(=O)Nc2ccccc2)CC1 | -15.4%
C/C(=N\NS(=O)(=O)c1cccc([N+](=O)[O-])c1)c1cc2ccccc2o1 | -65.1% (active)
CCc1nc2c(OCCOc3ccc(F)cc3)cccn2c1N(C)C(=O)c1ccccc1F | 9.16%
COc1cc(C=C(OC(C)=O)c2ccc3c(c2)OCO3)cc(OC)c1OC | 24.2%
CCOC(=O)N1CCN(S(=O)(=O)c2ccc(OC)cc2)CC1 | 3.43%
CCN1CCN(c2ccc([N+](=O)[O-])cc2C(=O)c2ccc(Cl)cc2)CC1 | -55.6% (active)
Cc1ccc(Cn2c(C)c(C(=O)NCc3ccccc3C(F)(F)F)sc2=O)cc1 | 11.8%
O=C(/C=C/Sc1ncn[nH]1)c1ccc(Cl)cc1 | -50.9% (active)
COC(=O)c1cc(S(=O)(=O)NC2CCN(Cc3ccccc3)CC2)cn1C | 11.7%
C=CCc1cc(C)ccc1OCCCn1ccnc1 | -3.51%
COC(=O)c1ccc(-n2cnc3ccccc32)nc1 | 3.06%
COc1ccccc1/C=C/C=N/NC(=O)CN1CCN(Cc2ccccc2)CC1 | -17.6%
CCOC(=O)C1(C)CCCN(C(=O)c2cccc(Cl)c2)C1 (configuration not stated) | -16.8%
O=C(CCl)Nc1cccc(CP(=O)(c2ccccc2)c2ccccc2)c1 | -12.5%
O=S(=O)(c1ccc(Cl)cc1)c1nc(-c2ccccc2F)oc1NCCN1CCOCC1 | -10.5%
CCc1nc2c(OCc3ccc(C(F)(F)F)cc3)cccn2c1N(C)C(=O)CC(C)C | 3.13%
COc1cc2c(cc1OC)C(C(C)C)=NC(C)(C)C2 | -19.9%
COCCNCCOCCOc1cccc(OC)c1 | 6.73%

Source: PubChem BioAssay AID652054 (National Center for Advancing Translational Sciences (NCATS), 2013)
